# Measured values: the supplement of paper PMC8728848
# About 410 targets per protein were measured; listed, in parts, are those with the strongest signals and a random draw of the rest.
# B1: LYVE-1 (Homo sapiens), Q9Y5Y7 (protein)
# chain: MARCFSLVLLLTSIWTTRLLVQGSLRAEELSIQVSCRIMGITLVSKKANQQLNFTEAKEACRLLGLSLAGKDQVETALKASFETCSYGWVGDGFVVISRISPNPKCGKNGVGVLIWKVPVSRQFAAYCYNSSDTWTNSCIPEIITTKDPIFNTQTATQTTEFIVSDSTYSVASPYSTIPAPTTTPPAPASTSIPRRKKLICVTEVFMETSTMSTETEPFVENKAAFKNEAAGDPEVKFNWYVDGVEVHNAKPREEQYNSTYRVVSLVTVLHQDWLNGKEYKCKVSNKALPAPIEKTISKAKGQPREPQVYTLPPSRDELTKNQVSLTCLVKGFYPSDIAVEWESNGQPENNYKTTPPVLDSDGSFFLYSKLTVDKSRWQQGNVFSCSVMHEALHNHYTQRSLSLSPGK
# B2: MUC1-SEA-mFcIgG2a (Homo sapiens), P15941 (SEA domain only) (protein)
# chain: DAAQPARRAVRSSSELTSEQKLISEEDLSRLVHNGTSARATTTPASKSTPFSIPSHHSDTPTTLASHSTKTDASSTHHSTVPPLTSSNHSTSPQLSTGVSFFFLSFHISNLQFNSSLEDPSTDYYQELQRDISEMFLQIYKQGGFLGLSNIKFRPGSVVVQLTLAFREGTINVHDVETQFNQYKTEAASRYNLTISDASVSDVPFPFSAQSGSDDDDKALEPRGPTIKPCPPCKCPAPNLLGGPSVFIFPPKIKDVLMISLSPIVTCVVVDVSEDDPDVQISWFVNNVEVHTAQTQTHREDYNSTLRVVSALPIQHQDWMSGKEFKCKVNNKDLPAPIERTISKPKGSVRAPQVYVLPPPEEEMTKKQVTLTCMVTDFMPEDIYVEWTNNGKTELNYKNTEPVLDSDGSYFMYSKLRVEKKNWVERNSYSCSVVHEGLHNHHTTKSFSRTPGKHHHHH
# Key:
# Assay in all cases: glycan array binding signal (z-score within array); higher = stronger binding
# Details in all cases: glycan notation: IUPAC condensed, linker removed
# [1] = target: Fuc(a1-2)Gal
# Summary of the method: (§1)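 Columns mapping to the same glycan were averaged after glycan names were converted to IUPAC-condensed notation. The data come from 3228 arrays in the Consortium for Functional Glycomics database, limited to those with an available protein sequence. Binding is reported as a within-array Z-score averaged across arrays of one protein sequence and across linkers.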
# [2] = target: Fuc(a1-2)[Gal(a1-3)]Gal
# Summary of the method: as §1
# [3] = target: Fuc(a1-3)[Gal3S(b1-4)]Glc6S
# Summary of the method: as §1
# [4] = target: Gal(a1-3)GalNAc
# Summary of the method: as §1
# [5] = target: Gal(a1-4)Gal(b1-4)Glc
# Summary of the method: as §1
# [6] = target: Gal(a1-4)GlcNAc
# Summary of the method: as §1
# [7] = target: Gal(b1-2)Gal
# Summary of the method: as §1
# [8] = target: Gal(b1-4)GalNAc(a1-3)[Fuc(a1-2)]Gal(b1-4)GlcNAc
# Summary of the method: as §1
# [9] = target: Gal(b1-4)GlcNAc(b1-3)GalNAc
# Summary of the method: as §1
# [10] = target: Gal3S(b1-4)GlcNAc
# Summary of the method: as §1
# [11] = target: Gal3S(b1-4)[Fuc(a1-3)]Glc
# Summary of the method: as §1
# [12] = target: GalNAc(b1-4)GlcNAc
# Summary of the method: as §1
# [13] = target: GlcA(b1-3)Gal
# Summary of the method: as §1
# [14] = target: GlcNAc(b1-4)GlcNAc(b1-4)GlcNAc(b1-4)GlcNAc(b1-4)GlcNAc(b1-4)GlcNAc
# Summary of the method: as §1
# [15] = target: Neu5Ac(a2-3)Gal(b1-3)GalNAc
# Summary of the method: as §1
# [16] = target: Neu5Ac(a2-3)Gal(b1-3)GalNAc(b1-3)Gal(a1-4)Gal(b1-4)Glc
# Summary of the method: as §1
# [17] = target: Neu5Ac(a2-3)Gal(b1-3)GalNAc(b1-4)[Neu5Ac(a2-3)]Gal(b1-4)Glc
# Summary of the method: as §1
# [18] = target: Neu5Ac(a2-3)Gal(b1-3)[Neu5Ac(a2-6)]GalNAc
# Summary of the method: as §1
# [19] = target: Neu5Ac(a2-3)Gal(b1-4)Glc
# Summary of the method: as §1
# [20] = target: Neu5Ac(a2-3)Gal(b1-4)GlcNAc(b1-2)Man(a1-3)[GlcNAc(b1-2)Man(b1-4)GlcNAc(b1-2)Man(a1-6)]Man(b1-4)GlcNAc(b1-4)GlcNAc
# Summary of the method: as §1
# [21] = target: Neu5Ac(a2-3)Gal(b1-4)GlcNAc(b1-6)[Neu5Ac(a2-3)Gal(b1-3)]GalNAc
# Summary of the method: as §1
# [22] = target: Neu5Ac(a2-3)Gal(b1-4)GlcNAc6S
# Summary of the method: as §1
# [23] = target: Neu5Ac(a2-3)Gal(b1-4)[Fuc(a1-3)]GlcNAc(b1-3)Gal(b1-4)[Fuc(a1-3)]GlcNAc(b1-3)Gal(b1-4)[Fuc(a1-3)]GlcNAc
# Summary of the method: as §1
# [24] = target: Neu5Ac(a2-3)GalNAc(b1-4)GlcNAc
# Summary of the method: as §1
# [25] = target: Neu5Ac(a2-6)Gal(b1-4)GlcNAc(b1-2)Man(a1-3)[GlcNAc(b1-2)Man(a1-6)]Man(b1-4)GlcNAc(b1-4)GlcNAc
# Summary of the method: as §1
# [26] = target: Neu5Ac(a2-6)Gal(b1-4)GlcNAc(b1-2)Man(a1-6)[GlcNAc(b1-2)Man(a1-3)]Man(b1-4)GlcNAc(b1-4)GlcNAc
# Summary of the method: as §1
# [27] = target: Neu5Ac(a2-6)GalNAc(b1-4)GlcNAc
# Summary of the method: as §1
# [28] = target: Fuc(a1-2)Gal(b1-3)GalNAc
# Summary of the method: as §1
# [29] = target: Fuc(a1-2)Gal(b1-3)GalNAc(b1-3)Gal
# Summary of the method: as §1
# [30] = target: Fuc(a1-2)Gal(b1-3)GlcNAc
# Summary of the method: as §1
# [31] = target: Fuc(a1-2)Gal(b1-4)Glc
# Summary of the method: as §1
# [32] = target: Fuc(a1-2)Gal6S(b1-4)Glc6S
# Summary of the method: as §1
# [33] = target: Fuc(a1-2)[GalNAc(b1-3)]Gal
# Summary of the method: as §1
# [34] = target: Fuc(a1-3)[Gal(b1-4)]GlcNAc
# Summary of the method: as §1
# [35] = target: Fuc(a1-3)[Gal(b1-4)]GlcNAc(b1-2)Man(a1-6)[Gal(b1-4)GlcNAc(b1-2)Man(a1-3)]Man(b1-4)GlcNAc(b1-4)GlcNAc
# Summary of the method: as §1
# [36] = target: Fuc(a1-3)[Gal(b1-4)]GlcNAc(b1-4)Gal(b1-4)[Fuc(a1-3)]GlcNAc(b1-4)Gal(b1-4)[Fuc(a1-3)]GlcNAc
# Summary of the method: as §1
# [37] = target: Fuc(a1-3)[Gal3S(b1-4)]GlcNAc6S
# Summary of the method: as §1
# [38] = target: Gal(b1-4)GlcNAc(b1-6)Gal(b1-4)GlcNAc(b1-6)GalNAc
# Summary of the method: as §1
# [39] = target: Gal3S(b1-3)[Fuc(a1-4)]GlcNAc
# Summary of the method: as §1
# [40] = target: Gal3S(b1-4)Glc6S
# Summary of the method: as §1
# [41] = target: Gal3S6S(b1-4)GlcNAc6S
# Summary of the method: as §1
# [42] = target: Gal4S6S(b1-4)GlcNAc
# Summary of the method: as §1
# [43] = target: Gal6S(b1-4)Glc6S
# Summary of the method: as §1
# [44] = target: GlcNAc(a1-6)Gal(b1-4)GlcNAc
# Summary of the method: as §1
# [45] = target: GlcNAc(b1-3)Gal
# Summary of the method: as §1
# [46] = target: GlcNAc(b1-4)Gal(b1-4)GlcNAc
# Summary of the method: as §1
# [47] = target: GlcNAc(b1-4)[GlcNAc(b1-6)]GalNAc
# Summary of the method: as §1
# [48] = target: Man(a1-2)Man(a1-3)[Man(a1-6)]Man(a1-6)[Man(a1-2)Man(a1-3)]Man(b1-4)GlcNAc(b1-4)GlcNAc
# Summary of the method: as §1
# [49] = target: Man(a1-3)[Man(a1-6)]Man(b1-4)GlcNAc(b1-4)GlcNAc
# Summary of the method: as §1
# [50] = target: Man(a1-6)Man
# Summary of the method: as §1
# [51] = target: Neu5Ac(a2-6)Gal(b1-4)GlcNAc(b1-2)Man(a1-3)[Gal(b1-4)GlcNAc(b1-2)Man(a1-6)]Man(b1-4)GlcNAc(b1-4)GlcNAc
# Summary of the method: as §1
# [52] = target: Neu5Ac(a2-6)Gal(b1-4)GlcNAc(b1-3)Gal(b1-4)GlcNAc
# Summary of the method: as §1
# [53] = target: Neu5Ac(a2-8)Neu5Ac(a2-3)[GalNAc(b1-4)]Gal(b1-4)Glc
# Summary of the method: as §1
binder,measurement,setting,value
B1,glycan array binding signal (z-score),[1],-0.222
same,glycan array binding signal (z-score),[2],0.242
same,glycan array binding signal (z-score),[3],-0.066
same,glycan array binding signal (z-score),[4],-0.27
same,glycan array binding signal (z-score),[5],-0.09
same,glycan array binding signal (z-score),[6],-0.269
same,glycan array binding signal (z-score),[7],-0.409
same,glycan array binding signal (z-score),[8],-0.338
same,glycan array binding signal (z-score),[9],-0.411
same,glycan array binding signal (z-score),[10],-0.036
same,glycan array binding signal (z-score),[11],-0.34
same,glycan array binding signal (z-score),[12],-0.259
same,glycan array binding signal (z-score),[13],-0.466
same,glycan array binding signal (z-score),[14],-0.624
same,glycan array binding signal (z-score),[15],3.93
same,glycan array binding signal (z-score),[16],1.74
same,glycan array binding signal (z-score),[17],4.82
same,glycan array binding signal (z-score),[18],0.133
same,glycan array binding signal (z-score),[19],0.324
same,glycan array binding signal (z-score),[20],-0.128
same,glycan array binding signal (z-score),[21],6.79
same,glycan array binding signal (z-score),[22],-0.351
same,glycan array binding signal (z-score),[23],5.13
same,glycan array binding signal (z-score),[24],3.73
same,glycan array binding signal (z-score),[25],-0.596
same,glycan array binding signal (z-score),[26],-0.436
same,glycan array binding signal (z-score),[27],2.4
B2,glycan array binding signal (z-score),[1],-0.228
same,glycan array binding signal (z-score),[28],-0.514
same,glycan array binding signal (z-score),[29],7.39
same,glycan array binding signal (z-score),[30],0.04
same,glycan array binding signal (z-score),[31],0.163
same,glycan array binding signal (z-score),[32],1.99
same,glycan array binding signal (z-score),[2],0.424
same,glycan array binding signal (z-score),[33],-0.373
same,glycan array binding signal (z-score),[34],0.485
same,glycan array binding signal (z-score),[35],-0.32
same,glycan array binding signal (z-score),[36],-0.045
same,glycan array binding signal (z-score),[37],1.11
same,glycan array binding signal (z-score),[38],-0.381
same,glycan array binding signal (z-score),[39],-0.332
same,glycan array binding signal (z-score),[40],2.09
same,glycan array binding signal (z-score),[41],3.49
same,glycan array binding signal (z-score),[42],0.978
same,glycan array binding signal (z-score),[43],2.14
same,glycan array binding signal (z-score),[44],-0.14
same,glycan array binding signal (z-score),[45],-0.151
same,glycan array binding signal (z-score),[46],-0.565
same,glycan array binding signal (z-score),[47],-0.223
same,glycan array binding signal (z-score),[48],-0.266
same,glycan array binding signal (z-score),[49],-0.235
same,glycan array binding signal (z-score),[50],-0.113
same,glycan array binding signal (z-score),[51],-0.245
same,glycan array binding signal (z-score),[52],-0.465
same,glycan array binding signal (z-score),[53],-0.453
